# Measured values published in PubChem BioAssay AID1159580 (chemical genetic matrix, 2015).
# About 2,000 (36%) of roughly 5,500 compounds were called active. Another 18% or so got no clear call; they are omitted. This is one part of the list. Unmarked numbers belong to inactive results. Rule as the data show it: active = normalized growth mostly below about 0.91 (no sharp cut-off); inconclusive = no clear call, values can overlap the other calls; inactive = mostly above about 0.92.
# Experiment: chemical genetic growth profiling, strain panel (AID 1159580);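 also: tested at 20 µM; growth read once vehicle control cultures reached saturation at 30 °C; 1 = growth at the plate median or of vehicle wells; lower values mean less growth of the strain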
# Conditions: S. cerevisiae deletion strains, growth OD
# [1] = locus YAR019C, strain CDC15, stronger effect = lower value
# [2] = locus YBL105C, strain PKC1, stronger effect = lower value
# [3] = locus YBR135W, strain CKS1, stronger effect = lower value
# [4] = locus YBR136W, strain MEC1, stronger effect = lower value
# [5] = locus YBR160W, strain CDC28, stronger effect = lower value
# [6] = locus YDL017W, strain CDC7, stronger effect = lower value
# [7] = locus YDL028C, strain MPS1, stronger effect = lower value
# [8] = locus YDL101C, strain DUN1, stronger effect = lower value
# [9] = locus YDL108W, strain KIN28, stronger effect = lower value
# [10] = locus YDL132W, strain cdc53, stronger effect = lower value
# [11] = locus YDL214C, strain PRR2, stronger effect = lower value
# [12] = locus YDR052C, strain DBF4, stronger effect = lower value
# [13] = locus YDR054C, strain cdc34, stronger effect = lower value
# [14] = locus YDR226W, strain ADK1, stronger effect = lower value
# [15] = locus YDR477W, strain SNF1, stronger effect = lower value
# [16] = locus YER123W, strain YCK3, stronger effect = lower value
# [17] = locus YER133W, strain GLC7, stronger effect = lower value
# [18] = locus YFL009W, strain cdc4, stronger effect = lower value
# [19] = locus YFL029C, strain CAK1, stronger effect = lower value
# [20] = locus YFR003C, strain YPI1, stronger effect = lower value
# [21] = locus YFR019W, strain FAB1, stronger effect = lower value
# [22] = locus YFR028C, strain CDC14, stronger effect = lower value
# [23] = locus YGR040W, strain KSS1, stronger effect = lower value
# [24] = locus YGR052W, strain FMP48, stronger effect = lower value
# [25] = locus YGR092W, strain DBF2, stronger effect = lower value
# [26] = locus YHR030C, strain SLT2, stronger effect = lower value
# [27] = locus YHR079C, strain IRE1, stronger effect = lower value
# [28] = locus YHR082C, strain KSP1, stronger effect = lower value
# [29] = locus YHR205W, strain SCH9, stronger effect = lower value
# [30] = locus YIL147C, strain SLN1, stronger effect = lower value
# [31] = locus YJL095W, strain BCK1, stronger effect = lower value
# [32] = locus YJL128C, strain PBS2, stronger effect = lower value
# [33] = locus YJL157C, strain FAR1, stronger effect = lower value
# [34] = locus YJR016C, strain ILV3, stronger effect = lower value
# [35] = locus YJR066W, strain TOR1 (second series), stronger effect = lower value
# [36] = locus YJR066W, strain TOR1, stronger effect = lower value
# [37] = locus YKL048C, strain ELM1, stronger effect = lower value
# [38] = locus YKL067W, strain YNK1, stronger effect = lower value
# [39] = locus YKL101W, strain HSL1, stronger effect = lower value
# [40] = locus YKL193C, strain SDS22, stronger effect = lower value
# [41] = locus YKL203C, strain TOR2, stronger effect = lower value
# [42] = locus YLR113W, strain HOG1, stronger effect = lower value
# [43] = locus YLR133W, strain CKI1, stronger effect = lower value
# [44] = locus YLR403W, strain SFP1, stronger effect = lower value
# [45] = locus YML070W, strain DAK1, stronger effect = lower value
# [46] = locus YMR001C, strain CDC5, stronger effect = lower value
# [47] = locus YMR205C, strain PFK2 (second series), stronger effect = lower value
# [48] = locus YMR277W, strain FCP1, stronger effect = lower value
# [49] = locus YNL006W, strain LST8, stronger effect = lower value
# [50] = locus YNL020C, strain ARK1, stronger effect = lower value
# [51] = locus YNL161W, strain CBK1, stronger effect = lower value
# [52] = locus YNL183C, strain NPR1, stronger effect = lower value
# [53] = locus YNL207W, strain RIO2, stronger effect = lower value
# [54] = locus YNL222W, strain SSU72, stronger effect = lower value
# [55] = locus YNL307C, strain MCK1 (second series), stronger effect = lower value
# [56] = locus YOL078W, strain AVO1, stronger effect = lower value
# [57] = locus YOL136C, strain PFK27, stronger effect = lower value
# [58] = locus YOR061W, strain CKA2, stronger effect = lower value
# [59] = locus YOR119C, strain RIO1, stronger effect = lower value
# [60] = locus YOR231W, strain MKK1, stronger effect = lower value
# [61] = locus YOR329C, strain SCD5, stronger effect = lower value
# [62] = locus YPL031C, strain PHO85, stronger effect = lower value
# [63] = locus YPL153C, strain RAD53, stronger effect = lower value
# [64] = locus YPL204W, strain HRR25, stronger effect = lower value
# [65] = locus YPL209C, strain IPL1, stronger effect = lower value
# [66] = locus YPL256C, strain CLN2, stronger effect = lower value
# [67] = locus YPR025C, strain CCL1, stronger effect = lower value
# [68] = locus YPR106W, strain ISR1, stronger effect = lower value
# [69] = locus YPR111W, strain DBF20, stronger effect = lower value
# [70] = strain NNK1, stronger effect = lower value
# [71] = strain TSCII, stronger effect = lower value
smiles,measurement,setting,value
Oc1c(Cl)cc(Cl)cc1/C=N\NC(=S)Nc1cc(C(F)(F)F)cc(C(F)(F)F)c1,normalized growth,[1],0.815 (active)
same,normalized growth,[2],0.899 (active)
same,normalized growth,[3],0.884 (active)
same,normalized growth,[4],0.888 (active)
same,normalized growth,[5],0.893 (active)
same,normalized growth,[6],0.889 (active)
same,normalized growth,[7],0.878 (active)
same,normalized growth,[8],0.922
same,normalized growth,[9],0.88 (active)
same,normalized growth,[10],0.811 (active)
same,normalized growth,[11],0.179 (active)
same,normalized growth,[12],0.894 (active)
same,normalized growth,[13],0.491 (active)
same,normalized growth,[14],0.886 (active)
same,normalized growth,[15],0.285 (active)
same,normalized growth,[16],0.158 (active)
same,normalized growth,[17],0.338 (active)
same,normalized growth,[18],0.611 (active)
same,normalized growth,[19],0.784 (active)
same,normalized growth,[20],0.853 (active)
same,normalized growth,[21],0.111 (active)
same,normalized growth,[22],0.857 (active)
same,normalized growth,[23],0.35 (active)
same,normalized growth,[24],0.132 (active)
same,normalized growth,[25],0.0943 (active)
same,normalized growth,[26],0.126 (active)
same,normalized growth,[27],0.103 (active)
same,normalized growth,[28],0.151 (active)
same,normalized growth,[29],0.121 (active)
same,normalized growth,[30],0.887 (active)
same,normalized growth,[31],0.136 (active)
same,normalized growth,[32],0.905
same,normalized growth,[33],0.128 (active)
same,normalized growth,[34],0.722 (active)
same,normalized growth,[35],0.118 (active)
same,normalized growth,[36],0.119 (active)
same,normalized growth,[37],0.166 (active)
same,normalized growth,[38],0.137 (active)
same,normalized growth,[39],0.12 (active)
same,normalized growth,[40],0.858 (active)
same,normalized growth,[41],0.132 (active)
same,normalized growth,[42],0.171 (active)
same,normalized growth,[43],0.12 (active)
same,normalized growth,[44],0.159 (active)
same,normalized growth,[45],0.116 (active)
same,normalized growth,[46],0.805 (active)
same,normalized growth,[47],0.157 (active)
same,normalized growth,[48],0.811 (active)
same,normalized growth,[49],0.673 (active)
same,normalized growth,[50],0.117 (active)
same,normalized growth,[51],0.789 (active)
same,normalized growth,[52],0.245 (active)
same,normalized growth,[53],0.858 (active)
same,normalized growth,[54],0.885 (active)
same,normalized growth,[55],0.114 (active)
same,normalized growth,[56],0.856 (active)
same,normalized growth,[57],0.139 (active)
same,normalized growth,[58],0.114 (active)
same,normalized growth,[59],0.217 (active)
same,normalized growth,[60],0.128 (active)
same,normalized growth,[61],0.56 (active)
same,normalized growth,[62],0.163 (active)
same,normalized growth,[63],0.171 (active)
same,normalized growth,[64],0.121 (active)
same,normalized growth,[65],0.891 (active)
same,normalized growth,[66],0.158 (active)
same,normalized growth,[67],0.893 (active)
same,normalized growth,[68],0.922
same,normalized growth,[69],0.905
same,normalized growth,[70],0.272 (active)
same,normalized growth,[71],0.621 (active)
CCNC(=S)N/N=C\c1cc(Cl)cc(Cl)c1O,normalized growth,[1],0.926
same,normalized growth,[2],0.938
same,normalized growth,[3],0.92
same,normalized growth,[4],0.931
same,normalized growth,[5],0.922
same,normalized growth,[6],0.925
same,normalized growth,[7],0.927
same,normalized growth,[8],0.923
same,normalized growth,[9],0.928
same,normalized growth,[10],0.948
same,normalized growth,[11],0.83
same,normalized growth,[12],0.929
same,normalized growth,[13],0.938
same,normalized growth,[14],0.941
same,normalized growth,[15],0.733
same,normalized growth,[16],0.577 (active)
same,normalized growth,[17],0.752
same,normalized growth,[18],0.911
same,normalized growth,[19],0.919
same,normalized growth,[20],0.937
same,normalized growth,[21],0.873
same,normalized growth,[22],0.947
same,normalized growth,[23],0.775
same,normalized growth,[24],0.709
same,normalized growth,[25],0.313 (active)
same,normalized growth,[26],0.446 (active)
same,normalized growth,[27],0.341 (active)
same,normalized growth,[28],0.699
same,normalized growth,[29],0.778
same,normalized growth,[30],0.923
same,normalized growth,[31],0.568
same,normalized growth,[32],0.925
same,normalized growth,[33],0.774
same,normalized growth,[34],0.93
same,normalized growth,[35],0.654
same,normalized growth,[36],0.509
same,normalized growth,[37],0.825
same,normalized growth,[38],0.875
same,normalized growth,[39],0.76
same,normalized growth,[40],0.908
same,normalized growth,[41],0.686 (active)
same,normalized growth,[42],0.706 (active)
same,normalized growth,[43],0.804
same,normalized growth,[44],0.746
same,normalized growth,[45],0.809
same,normalized growth,[46],0.923
same,normalized growth,[47],0.805
same,normalized growth,[48],0.916
same,normalized growth,[49],0.919
same,normalized growth,[50],0.749
same,normalized growth,[51],0.926
same,normalized growth,[52],0.589
same,normalized growth,[53],0.91
same,normalized growth,[54],0.93
same,normalized growth,[55],0.647
same,normalized growth,[56],0.916
same,normalized growth,[57],0.778
same,normalized growth,[58],0.801
same,normalized growth,[59],0.78
same,normalized growth,[60],0.471 (active)
same,normalized growth,[61],0.926
same,normalized growth,[62],0.635 (active)
same,normalized growth,[63],0.621 (active)
same,normalized growth,[64],0.642 (active)
same,normalized growth,[65],0.919
same,normalized growth,[66],0.495 (active)
same,normalized growth,[67],0.923
same,normalized growth,[68],0.947
same,normalized growth,[69],0.938
same,normalized growth,[70],0.94
same,normalized growth,[71],0.912
